# Results taken from PubChem BioAssay AID1159580 (chemical genetic matrix, 2015).
# Values joined by “and” are separate entries in the source; they are usually repeats but may differ in a detail not shown here. Identical values can stand only once. Hit rate of the full screen: of about 5,500 compounds, about 2,000 (36%) were called active. Inconclusive results (about 18%) are left out. Some of the results follow. Values without a mark were called inactive. No stated cut-off is given here; in the data, active means normalized growth mostly below about 0.91 (no sharp cut-off); inconclusive means no clear call, values can overlap the other calls; inactive means mostly above about 0.92.
# Experiment: chemical genetic growth profiling, strain panel (AID 1159580);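 further: tested at 20 µM; growth read once vehicle control cultures reached saturation at 30 °C; 1 = growth at the plate median or of vehicle wells; lower values mean less growth of the strain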
# Conditions: S. cerevisiae deletion strains, growth OD
structure (smiles),measurement,setting,value
COc1c2c(cc3occ(-c4ccc5c(c4)OCO5)c(=O)c13)OC(C)(C)C=C2,normalized growth,"locus YAL013W, strain DEP1, active compounds read low",0.989
same,normalized growth,"locus YAL021C, strain ccr4, active compounds read low",1
same,normalized growth,"locus YAL026C, strain drs2, active compounds read low",0.975
same,normalized growth,"locus YAL030W, strain snc1, active compounds read low",0.997
same,normalized growth,"locus YBL061C, strain skt5, active compounds read low",0.969
same,normalized growth,"locus YBR009C, strain hhf1, active compounds read low",0.966
same,normalized growth,"locus YBR021W, strain FUR4, active compounds read low",0.973
same,normalized growth,"locus YBR023C, strain chs3, active compounds read low",0.967
same,normalized growth,"locus YBR171W, strain sec66, active compounds read low",0.988
same,normalized growth,"locus YBR229C, strain ROT2, active compounds read low",0.987
same,normalized growth,"locus YBR231C, strain swc5, active compounds read low",0.989
same,normalized growth,"locus YBR279W, strain paf1, active compounds read low",1.03
same,normalized growth,"locus YCL011C, strain gbp2, active compounds read low",0.985
same,normalized growth,"locus YCL016C, strain dcc1, active compounds read low",0.994
same,normalized growth,"locus YCL029C, strain bik1, active compounds read low",0.961
same,normalized growth,"locus YCL061C, strain MRC1, active compounds read low",0.996
same,normalized growth,"locus YCL069W, strain vba3, active compounds read low",1
same,normalized growth,"locus YCR088W, strain abp1, active compounds read low",0.995
same,normalized growth,"locus YDL005C, strain med2, active compounds read low",1
same,normalized growth,"locus YDL035C, strain GPR1, active compounds read low",0.95
same,normalized growth,"locus YDL040C, strain nat1, active compounds read low",1.01
same,normalized growth,"locus YDL074C, strain BRE1, active compounds read low",0.901
same,normalized growth,"locus YDL101C, strain DUN1, active compounds read low",0.98
same,normalized growth,"locus YDL185W, strain tfp1, active compounds read low",0.943
same,normalized growth,"locus YDL192W, strain arf1, active compounds read low",0.918
same,normalized growth,"locus YDR001C, strain nth1, active compounds read low",0.994
same,normalized growth,"locus YDR069C, strain doa4, active compounds read low",0.991
same,normalized growth,"locus YDR101C, strain arx1, active compounds read low",0.925
same,normalized growth,"locus YDR137W, strain rgp1, active compounds read low",0.964
same,normalized growth,"locus YDR159W, strain sac3, active compounds read low",1.02
same,normalized growth,"locus YDR162C, strain NBP2, active compounds read low",0.993
same,normalized growth,"locus YDR195W, strain ref2",1.11
same,normalized growth,"locus YDR297W, strain sur2, active compounds read low",0.995
same,normalized growth,"locus YDR318W, strain mcm21, active compounds read low",0.962
same,normalized growth,"locus YDR334W, strain swr1, active compounds read low",1.01
same,normalized growth,"locus YDR335W, strain msn5, active compounds read low",1.02
same,normalized growth,"locus YDR388W, active compounds read low",0.973
same,normalized growth,"locus YDR392W, strain spt3, active compounds read low",0.644 (active)
same,normalized growth,"locus YDR502C, strain sam2, active compounds read low",0.926
same,normalized growth,"locus YEL003W, strain gim4, active compounds read low",1
same,normalized growth,"locus YEL037C, strain rad23, active compounds read low",1
same,normalized growth,"locus YEL061C, strain CIN8 (second series), active compounds read low",1.01
same,normalized growth,"locus YEL061C, strain CIN8, active compounds read low",0.992
same,normalized growth,"locus YER015W, strain faa2, active compounds read low",1
same,normalized growth,"locus YER016W, strain bim1, active compounds read low",1
same,normalized growth,"locus YER110C, active compounds read low",0.983
same,normalized growth,"locus YER111C, strain swi4, active compounds read low",1.01
same,normalized growth,"locus YER155C, strain BEM2 (second series), active compounds read low",0.936
same,normalized growth,"locus YER155C, strain BEM2, active compounds read low",0.992
same,normalized growth,"locus YER167W, strain BCK2, active compounds read low",0.984
same,normalized growth,"locus YFR010W, strain ubp6, active compounds read low",0.989
same,normalized growth,"locus YGL078C, strain dbp3, active compounds read low",0.929
same,normalized growth,"locus YGL086W, strain mad1, active compounds read low",0.889 (active)
same,normalized growth,"locus YGL167C, strain pmr1, active compounds read low",1
same,normalized growth,"locus YGL173C, strain kem1, active compounds read low",0.996
same,normalized growth,"locus YGL227W, strain vid30, active compounds read low",1
same,normalized growth,"locus YGL240W, strain doc1, active compounds read low",0.998
same,normalized growth,"locus YGL248W, strain PDE1, active compounds read low",0.998
same,normalized growth,"locus YGL253W, strain hxk2, active compounds read low",0.936
same,normalized growth,"locus YGR078C, strain PAC10, active compounds read low",0.982
same,normalized growth,"locus YGR135W, strain pre9, active compounds read low",0.98
same,normalized growth,"locus YGR252W, strain gcn5, active compounds read low",0.983
same,normalized growth,"locus YHR013C, strain ard1, active compounds read low",0.986
same,normalized growth,"locus YHR027C, strain rpn1, active compounds read low",0.993
same,normalized growth,"locus YHR030C, strain SLT2, active compounds read low",0.992 and 1.01
same,normalized growth,"locus YHR079C, strain IRE1 (second series), active compounds read low",0.952
same,normalized growth,"locus YHR079C, strain IRE1, active compounds read low",0.983
same,normalized growth,"locus YHR094C, strain hxt1, active compounds read low",0.977
same,normalized growth,"locus YHR129C, strain ARP1, active compounds read low",0.988
same,normalized growth,"locus YHR142W, strain chs7, active compounds read low",0.857 (active)
same,normalized growth,"locus YHR200W, strain rpn10, active compounds read low",0.949
same,normalized growth,"locus YIL066C, strain RNR3, active compounds read low",0.965
same,normalized growth,"locus YIL073C, strain SPO22, active compounds read low",0.941
same,normalized growth,"locus YIL125W, strain kgd1, active compounds read low",0.96
same,normalized growth,"locus YIR030C, strain dcg1, active compounds read low",0.97
same,normalized growth,"locus YJL092W, strain hpr5, active compounds read low",0.99
same,normalized growth,"locus YJL095W, strain BCK1 (second series), active compounds read low",0.997
same,normalized growth,"locus YJL095W, strain BCK1, active compounds read low",0.981 and 1.01
same,normalized growth,"locus YJL115W, strain asf1, active compounds read low",1.02
same,normalized growth,"locus YJL129C, strain trk1, active compounds read low",0.937
same,normalized growth,"locus YJL134W, strain LCB3, active compounds read low",0.992
same,normalized growth,"locus YJL154C, strain vps35, active compounds read low",1.02
same,normalized growth,"locus YJL164C, strain tpk1, active compounds read low",0.981
same,normalized growth,"locus YJL166W, strain qcr8, active compounds read low",0.973
same,normalized growth,"locus YJL168C, strain set2, active compounds read low",0.972
same,normalized growth,"locus YJL187C, strain SWE1 (second series), active compounds read low",0.975
same,normalized growth,"locus YJL187C, strain SWE1, active compounds read low",1
same,normalized growth,"locus YJR043C, strain POL32, active compounds read low",0.999
same,normalized growth,"locus YJR066W, strain TOR1, active compounds read low",0.955
same,normalized growth,"locus YJR075W, strain HOC1, active compounds read low",0.976
same,normalized growth,"locus YKL009W, strain mrt4, active compounds read low",0.885
same,normalized growth,"locus YKL068W, active compounds read low",0.959
same,normalized growth,"locus YKL085W, strain MDH1 (second series), active compounds read low",0.965
same,normalized growth,"locus YKL085W, strain MDH1, active compounds read low",0.965
same,normalized growth,"locus YKL160W, strain elf1, active compounds read low",0.965
same,normalized growth,"locus YKL190W, strain CNB1, active compounds read low",0.984
same,normalized growth,"locus YKR001C, strain vps1, active compounds read low",0.895 (active)
same,normalized growth,"locus YKR026C, strain gcn3, active compounds read low",0.999
same,normalized growth,"locus YKR091W, strain srl3, active compounds read low",1
same,normalized growth,"locus YLL001W, strain dnm1, active compounds read low",0.989
same,normalized growth,"locus YLL026W, active compounds read low",1
same,normalized growth,"locus YLL041C, strain sdh2, active compounds read low",0.996
same,normalized growth,"locus YLR027C, strain aat2, active compounds read low",0.971
same,normalized growth,"locus YLR039C, strain RIC1, active compounds read low",0.939
same,normalized growth,"locus YLR058C, strain SHM2, active compounds read low",1
same,normalized growth,"locus YLR102C, strain apc9, active compounds read low",0.963
same,normalized growth,"locus YLR113W, strain HOG1, active compounds read low",0.995
same,normalized growth,"locus YLR221C, strain rsa3, active compounds read low",0.948
same,normalized growth,"locus YLR258W, strain gsy2, active compounds read low",0.989
same,normalized growth,"locus YLR262C, strain YPT6 (second series), active compounds read low",0.94
same,normalized growth,"locus YLR262C, strain YPT6, active compounds read low",0.937
same,normalized growth,"locus YLR268W, strain sec22, active compounds read low",0.905
same,normalized growth,"locus YLR320W, strain mms22, active compounds read low",0.928
same,normalized growth,"locus YLR330W, strain CHS5, active compounds read low",0.981
same,normalized growth,"locus YLR342W, strain FKS1 (second series), active compounds read low",0.963
same,normalized growth,"locus YLR342W, strain FKS1, active compounds read low",0.989
same,normalized growth,"locus YLR357W, strain rsc2, active compounds read low",1.02
same,normalized growth,"locus YLR370C, strain arc18, active compounds read low",1
same,normalized growth,"locus YLR371W, strain rom2, active compounds read low",0.944
same,normalized growth,"locus YLR384C, strain iki3, active compounds read low",1.01
same,normalized growth,"locus YLR418C, strain cdc73, active compounds read low",0.87
same,normalized growth,"locus YML016C, strain PPZ1, active compounds read low",1
same,normalized growth,"locus YML032C, strain rad52, active compounds read low",0.999
same,normalized growth,"locus YML120C, strain ndi1, active compounds read low",0.987
same,normalized growth,"locus YML124C, strain tub3, active compounds read low",0.979
same,normalized growth,"locus YMR058W, strain fet3, active compounds read low",0.987
same,normalized growth,"locus YMR078C, strain ctf18, active compounds read low",0.986
same,normalized growth,"locus YMR125W, strain sto1, active compounds read low",1.01
same,normalized growth,"locus YMR129W, active compounds read low",1.01
same,normalized growth,"locus YMR205C, strain PFK2, active compounds read low",0.946
same,normalized growth,"locus YMR223W, strain ubp8, active compounds read low",0.97
same,normalized growth,"locus YMR231W, strain pep5, active compounds read low",1.01
same,normalized growth,"locus YMR263W, strain SAP30, active compounds read low",0.97
same,normalized growth,"locus YMR307W, strain GAS1, active compounds read low",1.05
same,normalized growth,"locus YNL067W, strain RPL9B, active compounds read low",0.986
same,normalized growth,"locus YNL071W, strain lat1, active compounds read low",0.89 (active)
same,normalized growth,"locus YNL128W, strain TEP1, active compounds read low",0.943
same,normalized growth,"locus YNL153C, strain GIM3, active compounds read low",0.993
same,normalized growth,"locus YNL183C, strain NPR1, active compounds read low",0.933
same,normalized growth,"locus YNL209W, strain ssb2, active compounds read low",1.02
same,normalized growth,"locus YNL233W, strain BNI4, active compounds read low",0.954
same,normalized growth,"locus YNL248C, strain rpa49, active compounds read low",0.963
same,normalized growth,"locus YNL250W, strain rad50, active compounds read low",0.925
same,normalized growth,"locus YNL271C, strain bni1, active compounds read low",0.98
same,normalized growth,"locus YNL298W, strain CLA4, active compounds read low",0.962
same,normalized growth,"locus YNL307C, strain MCK1, active compounds read low",0.952
same,normalized growth,"locus YNL322C, strain KRE1 (second series), active compounds read low",1.02
same,normalized growth,"locus YNR049C, strain mso1, active compounds read low",1
same,normalized growth,"locus YNR052C, strain pop2, active compounds read low",0.99
same,normalized growth,"locus YOL012C, strain htz1",1.17
same,normalized growth,"locus YOL147C, strain pex11, active compounds read low",0.949
same,normalized growth,"locus YOR001W, strain rrp6, active compounds read low",0.957
same,normalized growth,"locus YOR061W, strain CKA2, active compounds read low",0.997
same,normalized growth,"locus YOR069W, strain VPS5, active compounds read low",0.991
same,normalized growth,"locus YOR070C, strain gyp1, active compounds read low",0.992
same,normalized growth,"locus YOR080W, strain dia2, active compounds read low",1.02
same,normalized growth,"locus YOR083W, strain WHI5, active compounds read low",0.961
same,normalized growth,"locus YOR106W, strain vam3, active compounds read low",0.975
same,normalized growth,"locus YOR136W, strain idh2, active compounds read low",0.958
same,normalized growth,"locus YOR144C, strain elg1, active compounds read low",0.984
same,normalized growth,"locus YOR184W, strain ser1, active compounds read low",0.795 (active)
same,normalized growth,"locus YOR231W, strain MKK1, active compounds read low",1.02
same,normalized growth,"locus YOR265W, strain rbl2, active compounds read low",0.999
same,normalized growth,"locus YOR270C, strain vph1, active compounds read low",0.817
same,normalized growth,"locus YOR290C, strain snf2, active compounds read low",0.91
same,normalized growth,"locus YOR316C, strain cot1, active compounds read low",0.986
same,normalized growth,"locus YPL051W, strain arl3, active compounds read low",0.973
same,normalized growth,"locus YPL055C, strain LGE1, active compounds read low",0.926
same,normalized growth,"locus YPL078C, strain atp4, active compounds read low",0.952
same,normalized growth,"locus YPL106C, strain sse1, active compounds read low",1.02
same,normalized growth,"locus YPL240C, strain hsp82, active compounds read low",0.997
same,normalized growth,"locus YPL256C, strain CLN2, active compounds read low",0.997
same,normalized growth,"locus YPR119W, strain clb2, active compounds read low",0.964
same,normalized growth,"locus YPR141C, strain kar3, active compounds read low",0.979
same,normalized growth,"locus YPR163C, strain tif3, active compounds read low",0.978
same,normalized growth,"locus YPR167C, strain met16, active compounds read low",0.956
same,normalized growth,"strain wtn01, active compounds read low",0.911
